# Screens as filed in PubChem BioAssay.
# This is a sample that favours compounds with a hit; in the whole collection about 3.5% have one here.
# MITF primary = blocks human microphthalmia-associated transcription factor; AlphaScreen MITF homodimerization, bead proximity signal; inhibition, % at 2.6 µM; hit rate 0.91% among 650,000; in the data active means inhibition above about 50%
# TEAD-YAP inh = TEAD-YAP interaction inhibition. inhibition, % at 9.12 µM. AID 1259422. hit rate 1.4% among 640,000. HEK-TIYL cells, TEAD-Gal4/YAP UAS-luciferase luminescence; in the data active means inhibition above about 32%
# GPR151 ag = human GPR151 activation; activation, % at 11.2 µM; Q8TDV0; PathHunter beta-arrestin GPR151 cells, luminescence; hit rate 1% among 650,000; in the data active means activation above about 4.9%
# Target sequence (Q8TDV0 whole entry, looked up): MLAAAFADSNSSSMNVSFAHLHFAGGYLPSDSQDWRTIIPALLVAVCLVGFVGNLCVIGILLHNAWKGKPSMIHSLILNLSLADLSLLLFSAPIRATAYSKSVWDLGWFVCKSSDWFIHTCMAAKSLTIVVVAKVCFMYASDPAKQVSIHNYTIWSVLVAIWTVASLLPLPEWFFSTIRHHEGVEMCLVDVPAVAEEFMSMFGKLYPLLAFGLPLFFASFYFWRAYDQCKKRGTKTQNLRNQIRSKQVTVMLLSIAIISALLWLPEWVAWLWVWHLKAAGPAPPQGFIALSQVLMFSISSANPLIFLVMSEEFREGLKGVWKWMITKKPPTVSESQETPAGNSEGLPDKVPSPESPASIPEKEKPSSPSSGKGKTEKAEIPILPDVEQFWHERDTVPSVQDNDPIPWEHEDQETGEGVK
# FBW7 act = human FBW7 E3 ligase activation, primary screen; hit rate 0.13% among 650,000; AlphaScreen FBW7–phospho-cyclin E peptide binding, activator screen; Q969H0; normalized activity (activation), % at 26.1 µM; in the data active means normalized activity above about 1.9%;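 further: purified mutant Fbw7 with reduced substrate affinity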
# Hits are given with their value; . = inactive; / = not tested or not shown.
SMILES,MITF primary,TEAD-YAP inh,GPR151 ag,FBW7 act
COc1ccc(C(=O)C2CCN(S(=O)(=O)c3ccc(F)cc3)CC2)cc1,.,42,.,.
Cn1c(=O)c2c(SCC(=O)Nc3nccs3)nc(-c3ccco3)nc2n(C)c1=O,.,.,.,.
COc1cc(C(=O)Nc2ccccc2-c2nnn(CC(N)=O)n2)cc(OC)c1OC,.,.,.,.
O=C(CSc1nncn1-c1ccccc1)Nc1nc2c(F)c(F)c(F)cc2s1,.,.,.,3.9
O=C(c1ccccc1)N1CCN(c2nc(-c3ccccc3)c3ccccc3n2)CC1,.,.,.,2.2
O=C(Nc1cccc2ccc(-n3ccnc3)nc12)c1ccccc1Cl,.,.,.,2.3
COc1ccc(CC(=O)n2nc(N)c3cc4ccc(OC)cc4nc32)cc1,.,41,.,.
COc1ccc(CNC(=O)c2ccc(CNc3c(N4CCC(C)CC4)c(=O)c3=O)cc2)cc1,.,.,.,.
CCOC(=O)CC(=O)CSc1nc(-c2ccc(OC)cc2)ns1,.,.,.,.
O=C(CCl)Nc1ccc(OC(F)(F)F)cc1,.,34.2,.,.
Cc1[nH]c2ccccc2c1/C=N/NC(=O)c1ccccc1O,.,.,.,.
CCOC(=O)CNC(=O)c1sc2nc(C)nc(N(C)c3ccc(C(C)C)cc3)c2c1C,.,.,.,2.3
COc1cc(/C=N/NC(=O)CNC(=O)c2ccco2)cc([N+](=O)[O-])c1O,.,.,.,.
CCCCC[C@H](O)/C=C/[C@H]1C2CC(CO2)[C@@H]1CCCCCCC(=O)O (stereo partly drawn),.,/,.,/
CCc1cc(-c2[nH]ncc2-c2ccc3c(c2)OCCO3)c(O)cc1OC,.,62.5,.,.
COc1ccc(C)cc1S(=O)(=O)n1c(C)nc2ccccc21,.,.,.,.
Cc1nnc(N/N=C/c2cc(Br)ccc2O)[nH]c1=O,114.4,90.4,.,.
COc1sc(SC)cc1/C=N/NC(=O)c1cccc([N+](=O)[O-])c1,.,.,.,.
Cc1ccc(/C=N/NC(=O)CNc2cccc(C)c2)cc1,.,38,.,.
Cc1nnc(N/N=C\c2c[nH]c3ccccc23)[nH]c1=O,.,.,.,.
O=C(Nc1ccc(S(=O)(=O)N2CCCCC2c2cccnc2)cc1)c1ccc(S(=O)(=O)N2CCCC2)cc1 (stereo not drawn),.,.,.,.
Cc1ccc(C)c(OCC(=O)NNC(=O)c2ccccn2)c1,.,37.0,.,.
N#CC1=C(N)Oc2cc3c(cc2C1c1cccc(Br)c1)OCO3 (stereo not drawn),.,60.5,.,.
CC1CCCC(C)N1C(=O)CN1CCC(O)(c2ccccn2)CC1 (stereo not drawn),.,.,.,.
NNC(=O)/C(=C\c1ccco1)NC(=O)c1ccccc1,.,35,.,.
SMILES,MITF primary,TEAD-YAP inh,GPR151 ag,FBW7 act
FC(F)(F)c1cccc(CNc2nc(-c3ccc(N4CCOCC4)nc3)nc3nc[nH]c23)c1,.,.,.,18
O=c1[nH]c2ccccc2c(O)c1O,.,38,.,.
CCOC(=O)CCC(=O)Nc1ccc(NC(=O)CCC(=O)OCC)cc1,.,.,.,.
Cc1nc2c(C(=O)O)c[nH]n2c(=O)c1Cc1ccc(Cl)cc1,.,.,.,.
COc1ccccc1Nc1nc(-c2cccc(NC(C)=O)c2)cs1,.,.,.,.
Cc1ncn(-c2ccc(Nc3ncc(Cl)c(-c4cn[nH]c4)n3)cc2)n1,.,.,.,.
COc1cc2c(cc1OC)CN(Cc1cc(OC)c3c(c1)OCO3)CC2,.,.,.,.
C=CCNc1nc(Nc2ccc(I)cc2)nc(OC)n1,.,.,.,.
N[C@H](Cc1cccc(F)c1)c1nc2ncc(-c3ccncc3)cc2[nH]1,.,48,.,.
COc1ccc(/C=C(\C#N)c2ccccc2)c(OC)c1,.,32.5,.,.
CN(C)c1cccc(Nc2nc(Nc3ccc(N4CCOCC4)cc3)c3ncn(-c4ccsc4)c3n2)c1,.,.,.,.
CC(=O)c1sc2nc3c(cc2c1N)CCC3,.,.,.,.
COc1cc(CN2CCN(CCOCCO)CC2)c([N+](=O)[O-])cc1OC,.,.,.,.
O=C(c1ccc(OCc2ccccc2)cc1)N1CCCC1,.,84,.,.
COc1cc(C(=O)N2CCN(C(=O)c3ccccc3)CC2)cc(OC)c1OC,.,.,.,.
CCN1/C(=C/c2ccc3ccccc3[n+]2CC)C=Cc2ccccc21,.,88.3,.,.
COc1ccc(O)c(/C=N/Nc2nnc(C)c(=O)[nH]2)c1,79.1,71.6,.,.
COc1ccc(-c2nccc(Nc3cc(OC)c(OC)c(OC)c3)n2)cc1,.,60,.,.
O=C(Nc1cc(Cl)ccc1Cl)/C(=C/c1cccc([N+](=O)[O-])c1)NC(=O)C1CCCCC1,.,.,.,.
CCCCC(C(=O)OCC)(C(=O)OCC)c1cc(Nc2ccc(C)cc2)c2c3c(onc13)-c1ccccc1C2=O,55,.,.,.
O=[N+]([O-])c1ccccc1S(=O)(=O)N1CCN(C2CCCC2)CC1,.,.,.,.
Oc1c(C(Nc2ccccn2)c2ccc(F)cc2)ccc2cccnc12 (stereo not drawn),.,70,.,.
CCCNc1cc(C)nc(Oc2ccccc2)n1,.,80,.,.
CCc1nc(CN2CCC(C(=O)Nc3cccc(-c4ccn[nH]4)c3)CC2)c(C)[nH]1,.,.,.,.
O=C(/C=C/Nc1ccc(Cl)cc1)c1ccccc1,.,35.2,.,.
SMILES,MITF primary,TEAD-YAP inh,GPR151 ag,FBW7 act
Cc1ccccc1OCC(=O)Nc1ccc(-c2cc3ccccc3oc2=O)c(C)c1,.,45,.,.
O=C(N/N=C/c1ccc(O)cc1O)c1ccccc1O,.,52.1,.,.
COc1cc2c(cc1OC)C(C(=O)O)C(c1cccc(Oc3ccccc3)c1)N(C)C2=O (stereo not drawn),.,.,.,.
COc1cc(NC(=O)C(Cc2ccccc2)N2Cc3ccccc3C2=O)cc(OC)c1OC (stereo not drawn),.,.,.,.
CC(C)(C)c1ccc(CN2C(=O)C(=O)c3ccccc32)cc1,.,.,.,.
COc1cc(C)c(/C=C2/C(=O)NC(=O)N(Cc3ccco3)C2=O)cc1C,52,.,.,.
COc1cccc(NC(=O)c2ccc(NCc3ccccc3Cl)c([N+](=O)[O-])c2)c1,.,52,.,.
Cc1ccc(-c2cccc3cnc(Nc4ccc(-n5cnc(N6CCOCC6)n5)cc4)nc23)cn1,.,49,.,.
O=C1ON=C(c2ccccc2)/C1=C\c1ccccc1O,68,.,.,.
Cc1ccc(N=Cc2sc3ccccc3c2O)cc1,.,80,.,.
CCN(CC)C(=O)Cn1cnc2sc(C(=O)Nc3ccccc3F)c(C)c2c1=O,.,.,.,.
